In ChEMBL document CHEMBL1961873, “Compounds: GSK PKIS; Assays: Nanosyn kinase panel” (2012):

Key:
[1] = biological target: Protein kinase C gamma type (Homo sapiens) (UniProt P05129); settings: at 1 µM;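 also: each value is an averaged percent inhibition of the enzyme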
[2] = biological target: T1, Protein kinase C iota type (Homo sapiens) (UniProt P41743); settings: at 0.1 µM
T1 sequence (whole entry): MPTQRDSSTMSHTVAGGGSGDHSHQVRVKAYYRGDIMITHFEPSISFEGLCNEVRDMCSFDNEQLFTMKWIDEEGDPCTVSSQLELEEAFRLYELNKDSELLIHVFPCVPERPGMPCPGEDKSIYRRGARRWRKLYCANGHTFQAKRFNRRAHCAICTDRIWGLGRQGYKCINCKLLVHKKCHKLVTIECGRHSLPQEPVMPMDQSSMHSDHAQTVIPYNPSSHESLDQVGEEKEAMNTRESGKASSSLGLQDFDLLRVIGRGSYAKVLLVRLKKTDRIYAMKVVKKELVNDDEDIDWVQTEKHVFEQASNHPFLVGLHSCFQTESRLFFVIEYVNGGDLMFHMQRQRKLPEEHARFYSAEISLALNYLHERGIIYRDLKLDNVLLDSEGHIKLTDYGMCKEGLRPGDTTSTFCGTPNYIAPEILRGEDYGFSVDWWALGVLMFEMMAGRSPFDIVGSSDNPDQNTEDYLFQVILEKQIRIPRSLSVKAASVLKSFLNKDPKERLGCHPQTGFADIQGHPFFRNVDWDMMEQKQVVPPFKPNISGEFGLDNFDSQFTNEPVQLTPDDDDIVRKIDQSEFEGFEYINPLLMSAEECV

[3] = biological target: T1, Protein kinase C iota type (Homo sapiens); settings: at 1 µM
[4] = biological target: Protein kinase C theta type (Homo sapiens) (UniProt Q04759); settings: at 0.1 µM
[5] = biological target: Protein kinase C theta type (Homo sapiens) (UniProt Q04759); settings: at 1 µM
[6] = biological target: Protein kinase C beta type (Homo sapiens) (UniProt P05771); settings: at 0.1 µM
[7] = biological target: Protein kinase C beta type (Homo sapiens) (UniProt P05771); settings: at 1 µM
[8] = biological target: T2, Serine/threonine-protein kinase D1 (Homo sapiens) (UniProt Q15139); settings: at 0.1 µM
T2 sequence (whole entry): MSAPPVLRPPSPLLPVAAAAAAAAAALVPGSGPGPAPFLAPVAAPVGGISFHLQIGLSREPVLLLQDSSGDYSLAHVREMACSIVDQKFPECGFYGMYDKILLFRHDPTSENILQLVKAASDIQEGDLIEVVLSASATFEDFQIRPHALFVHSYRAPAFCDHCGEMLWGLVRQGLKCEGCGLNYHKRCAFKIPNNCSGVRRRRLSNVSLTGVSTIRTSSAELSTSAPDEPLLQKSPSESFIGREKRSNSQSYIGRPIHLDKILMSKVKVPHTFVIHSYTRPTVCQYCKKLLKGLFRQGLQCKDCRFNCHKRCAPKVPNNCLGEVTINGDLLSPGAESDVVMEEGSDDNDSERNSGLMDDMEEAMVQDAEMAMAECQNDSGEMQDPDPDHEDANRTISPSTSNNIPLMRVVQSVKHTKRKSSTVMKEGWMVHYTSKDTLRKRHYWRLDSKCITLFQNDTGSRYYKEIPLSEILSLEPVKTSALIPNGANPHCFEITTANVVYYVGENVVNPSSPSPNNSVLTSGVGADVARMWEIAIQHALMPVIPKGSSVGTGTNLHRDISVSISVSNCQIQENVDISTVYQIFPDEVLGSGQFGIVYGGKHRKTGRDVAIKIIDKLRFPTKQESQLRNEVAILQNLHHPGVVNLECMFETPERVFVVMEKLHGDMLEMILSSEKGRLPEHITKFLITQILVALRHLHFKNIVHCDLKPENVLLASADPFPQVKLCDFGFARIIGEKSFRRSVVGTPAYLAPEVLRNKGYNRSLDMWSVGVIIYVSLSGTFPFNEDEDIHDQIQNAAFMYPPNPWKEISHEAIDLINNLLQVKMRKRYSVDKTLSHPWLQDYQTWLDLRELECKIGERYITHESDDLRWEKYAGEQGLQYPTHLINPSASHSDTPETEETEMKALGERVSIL

[9] = biological target: T2, Serine/threonine-protein kinase D1 (Homo sapiens); settings: at 1 µM
[10] = biological target: T3, Serine/threonine-protein kinase D2 (Homo sapiens) (UniProt Q9BZL6); settings: at 0.1 µM;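 also: reported percent inhibition values are means, part of the GSK PKIS kinase panel screen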
T3 sequence (whole entry): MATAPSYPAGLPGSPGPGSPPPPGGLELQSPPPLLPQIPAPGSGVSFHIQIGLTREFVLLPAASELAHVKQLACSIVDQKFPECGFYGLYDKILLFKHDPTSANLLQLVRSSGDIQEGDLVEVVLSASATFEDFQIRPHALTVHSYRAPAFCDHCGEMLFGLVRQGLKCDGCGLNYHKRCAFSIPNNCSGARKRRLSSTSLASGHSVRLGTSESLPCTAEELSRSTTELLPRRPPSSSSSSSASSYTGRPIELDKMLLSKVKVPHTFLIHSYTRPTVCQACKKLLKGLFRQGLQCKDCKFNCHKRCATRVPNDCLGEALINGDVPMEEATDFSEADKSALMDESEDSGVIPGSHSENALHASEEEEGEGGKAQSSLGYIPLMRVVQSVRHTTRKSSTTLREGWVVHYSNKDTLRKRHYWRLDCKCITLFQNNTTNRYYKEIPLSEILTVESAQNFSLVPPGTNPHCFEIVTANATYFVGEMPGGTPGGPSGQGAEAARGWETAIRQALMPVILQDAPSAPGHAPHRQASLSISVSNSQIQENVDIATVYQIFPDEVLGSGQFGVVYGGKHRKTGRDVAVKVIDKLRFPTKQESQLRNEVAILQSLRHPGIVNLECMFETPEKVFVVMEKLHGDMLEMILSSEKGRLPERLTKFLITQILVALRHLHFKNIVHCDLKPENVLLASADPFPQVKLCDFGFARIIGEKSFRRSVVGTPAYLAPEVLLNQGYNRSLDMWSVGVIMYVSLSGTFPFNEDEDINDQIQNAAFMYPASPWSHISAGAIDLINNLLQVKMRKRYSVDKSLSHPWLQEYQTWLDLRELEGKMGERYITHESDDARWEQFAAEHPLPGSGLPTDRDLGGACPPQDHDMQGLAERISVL

Chain of Protein kinase C theta type (Homo sapiens) (Q04759 whole entry, looked up): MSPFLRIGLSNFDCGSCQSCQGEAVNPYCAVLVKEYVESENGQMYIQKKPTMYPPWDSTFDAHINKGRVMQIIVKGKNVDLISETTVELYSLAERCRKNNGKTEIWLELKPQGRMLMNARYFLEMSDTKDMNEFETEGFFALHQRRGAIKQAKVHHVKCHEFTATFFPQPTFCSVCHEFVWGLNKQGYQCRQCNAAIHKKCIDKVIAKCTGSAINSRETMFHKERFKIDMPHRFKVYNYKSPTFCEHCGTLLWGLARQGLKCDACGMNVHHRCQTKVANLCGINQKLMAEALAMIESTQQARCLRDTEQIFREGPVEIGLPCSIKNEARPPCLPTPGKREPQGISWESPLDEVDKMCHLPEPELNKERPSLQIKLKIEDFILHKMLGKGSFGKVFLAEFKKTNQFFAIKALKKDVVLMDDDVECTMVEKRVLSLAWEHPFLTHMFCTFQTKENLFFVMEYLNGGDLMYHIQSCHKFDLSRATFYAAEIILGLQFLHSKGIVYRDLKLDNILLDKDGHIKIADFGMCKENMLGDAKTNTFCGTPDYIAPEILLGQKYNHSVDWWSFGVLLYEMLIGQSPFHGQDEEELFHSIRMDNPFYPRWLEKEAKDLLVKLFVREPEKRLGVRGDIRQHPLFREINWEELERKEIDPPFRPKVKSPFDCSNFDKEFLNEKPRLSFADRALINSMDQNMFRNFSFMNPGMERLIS
Chain of Protein kinase C beta type (Homo sapiens) (P05771 2-671 limits assumed): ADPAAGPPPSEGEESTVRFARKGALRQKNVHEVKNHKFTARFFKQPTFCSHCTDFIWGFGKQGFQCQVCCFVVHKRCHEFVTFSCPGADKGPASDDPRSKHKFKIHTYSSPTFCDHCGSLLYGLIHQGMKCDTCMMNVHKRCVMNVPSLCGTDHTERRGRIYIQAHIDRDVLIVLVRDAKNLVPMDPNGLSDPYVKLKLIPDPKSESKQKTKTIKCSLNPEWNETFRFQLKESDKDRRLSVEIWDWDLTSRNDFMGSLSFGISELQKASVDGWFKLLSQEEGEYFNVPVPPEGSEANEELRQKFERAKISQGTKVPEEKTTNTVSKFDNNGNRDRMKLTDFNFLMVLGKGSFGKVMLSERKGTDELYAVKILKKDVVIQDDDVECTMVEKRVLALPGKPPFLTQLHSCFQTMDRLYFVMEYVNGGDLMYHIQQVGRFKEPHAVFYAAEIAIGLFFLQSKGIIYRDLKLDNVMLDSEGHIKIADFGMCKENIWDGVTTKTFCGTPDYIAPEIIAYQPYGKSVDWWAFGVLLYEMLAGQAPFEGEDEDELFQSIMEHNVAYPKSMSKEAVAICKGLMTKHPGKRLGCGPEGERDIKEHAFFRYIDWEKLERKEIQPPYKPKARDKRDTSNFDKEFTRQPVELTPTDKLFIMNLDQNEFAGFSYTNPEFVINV

| Structure (SMILES) | inhibition [1] [%] | inhibition [2] [%] | inhibition [3] [%] | inhibition [4] [%] | inhibition [5] [%] | inhibition [6] [%] | inhibition [7] [%] | inhibition [8] [%] | inhibition [9] [%] | inhibition [10] [%] |
| --- | --- | --- | --- | --- | --- | --- | --- | --- | --- | --- |
| CCn1c(-c2nonc2N)nc2c(C#CC(C)(C)O)nc(OC[C@H](N)c3ccccc3)cc21 | 45.5 | 0.16 | 3.1 | 55.1 | 82.7 | 16.3 | 59.4 | 5.85 | 29.9 | 5.65 |
| CNC(=O)c1cc(-c2ccc(F)cc2)cc(-c2ccc(S(=O)(=O)N3CCCC3)cc2)c1N | 2.53 | 1.11 | 1.04 | 0.84 | 1.4 | -0.56 | 1.04 | 3.87 | 4.98 | 2.4 |
| CCn1c(-c2nonc2N)nc2cnc(Oc3cccc(NC(=O)c4ccc(N(C)C)cc4)c3)cc21 | 28.3 | 6.04 | 45 | 5.55 | 32.3 | 4.27 | 21.8 | 1.61 | 4.29 | 1.81 |
| COc1cccc(-c2c[nH]c3c(N/N=C/c4ccncc4)ncnc23)c1 | 7.65 | 4.1 | 20.3 | 0.91 | 0.99 | 1.66 | 5.79 | 1.3 | 6.07 | 1.26 |
| Fc1ccc(-c2nn3ccccc3c2-c2ccncc2)cc1 | 2.4 | 0.48 | 3.99 | 0.74 | 2.07 | 1.95 | 10.9 | 1.78 | 6.49 | 1.93 |
| COc1cc(Nc2nccc(Nc3ccc4c(C)n[nH]c4c3)n2)cc(OC)c1OC | 5.39 | 1.08 | 3.92 | 1.17 | -0.29 | 2.72 | 6.67 | 2.61 | 2.11 | 1.03 |
| CN1CCC(n2cnc(-c3ccc(F)cc3)c2-c2ccnc(N)n2)CC1 | 8.99 | 0.59 | 0.68 | 1.72 | 3.61 | 2.83 | 12.3 | 4.67 | 26.3 | 3.25 |
| CNC(=O)c1cncc(/C=C/c2ccccc2Cl)c1 | 3.18 | 1.77 | 0.56 | 1.22 | 3.14 | 2.46 | 1.4 | 1.19 | -1.46 | -1 |
| CCn1cc(-c2ccnc3[nH]ccc23)c(-c2cccc(NC(=O)Nc3ccc(OCc4ccccc4)cc3)c2)n1 | 2.68 | -0.3 | 0.28 | 0.93 | 1.88 | 0.47 | 1.93 | 2.3 | 5.37 | 18.8 |
| N#Cc1c(NC(=O)CN2CCOCC2)sc2c1CCCC2 | 4.29 | 1.29 | 0.6 | 3.07 | 3.7 | 1.49 | 2.84 | 3.69 | 6.16 | 3.86 |
| CC1=C(C(=O)Nc2cc(Cl)c3[nH]ncc3c2)C(c2ccc(C(F)(F)F)cc2)CC(=O)N1 (stereo not given) | 3.46 | 1.43 | 1.11 | 5.67 | 28.3 | 1.98 | 2.19 | 2.79 | 6.51 | 3.43 |
| CNC(=O)c1cccc(C#Cc2cncnc2Nc2ccc(OCc3cccc(F)c3)c(Cl)c2)c1 | -1.09 | 0.26 | -0.26 | 0.09 | 1.85 | -3.35 | -0.69 | 0.59 | -0.61 | -0.57 |
| CN1CCC(n2cnc(-c3ccc(F)cc3)c2-c2ccnc(Nc3ccccc3)n2)CC1 | 33.8 | 1.53 | 1.32 | 1.16 | 4.03 | 27.4 | 66.5 | 5.32 | 39.6 | 7.44 |
| CCN1CCC(CC(=O)Nc2n[nH]c3nnc(-c4cccc(F)c4F)cc23)CC1 | 1.09 | 0.63 | 1.36 | 0.68 | 1.31 | 0.16 | 0.85 | 0.72 | 1.85 | 2.45 |
| CCN(CC)S(=O)(=O)c1ccc(OC)c(Nc2ncc(-c3ccccc3)o2)c1 | 3.98 | 0.63 | -0.91 | 1.36 | 1.38 | 0.23 | 1.41 | 1.66 | 0.39 | 0.75 |
| CCn1c(-c2nonc2N)nc2ccccc21 | 4.67 | 1.65 | 6.6 | 1.58 | 6.38 | 0.96 | 7.2 | 2.23 | 5.47 | 2.41 |
| c1ccc(COc2ccc(Nc3ncnc4ccc(-c5ccco5)cc34)cc2)cc1 | 0.84 | -1.29 | -0.86 | -2.6 | -0.62 | 0.49 | 0.58 | 1.25 | 0.71 | 3.12 |
| COc1ccc2[nH]c3c4[nH]c5ccc(OC)cc5c4c4c(c3c2c1)C(=O)NC4=O | 11.7 | 0.72 | 0.15 | 4.69 | 20.9 | 3.68 | 12.9 | 5.02 | 27 | 8.15 |
| Nc1nc(-c2ccc(F)cc2)c(-c2ccc3ncccc3n2)s1 | 4.5 | 2.17 | 1.59 | 1.69 | 3.74 | 1.11 | 3.48 | 8 | 45 | 8.22 |
| Fc1cccc(COc2ccc(Nc3ncnc4sc(-c5ccco5)cc34)cc2Cl)c1 | 1.6 | 2.45 | 2.35 | 2 | 2.39 | 1 | 1.15 | 5.24 | 6.44 | 4.13 |
| CC(C)COC(=O)c1ccc2c(c1)/C(=C/Nc1ccc(S(N)(=O)=O)cc1)C(=O)N2 | 9.06 | -0.44 | 1.73 | 2.36 | 7.78 | 3.37 | 6.47 | 4.18 | 56 | 4.41 |
| CN(C)CCOc1ccc(-c2nc(-c3ccncc3)c(-c3ccc4c(c3)CC/C4=N\O)[nH]2)cc1 | 3.66 | 3.25 | 3.37 | 2.07 | 2.93 | 0.36 | 3.35 | 3.26 | 6.18 | 2.55 |
| COc1cc(N2CCN(C(C)C)CC2)ccc1Nc1nc(Nc2ccc(F)cc2C(N)=O)c2cc[nH]c2n1 | 15.7 | -0.5 | 0.42 | 2.56 | 4.69 | 1.59 | 5.72 | 61.7 | 84.3 | 59.9 |
| Fc1ccc(-c2nn3ncccc3c2-c2ccnc(Nc3ccc4c(c3)OCCO4)n2)cc1 | 7.86 | 0.67 | 3.27 | 1.22 | 3.8 | 3.86 | 20.1 | 4.89 | 36.5 | 8.87 |
| CS(=O)(=O)CCNCc1coc(-c2ccc3ncnc(Nc4ccc(OCc5ccccc5)cc4)c3c2)c1 | 4.91 | 1.33 | 0.97 | 1.31 | 1.25 | -0.17 | 1.35 | 1.97 | 2.95 | 2.53 |
| O=C(O[C@H]1CN[C@H](C#Cc2cc3ncnc(Nc4ccc(Cc5ccccc5)cc4)c3s2)C1)N1CCOCC1 | 3.28 | 2.08 | 2.38 | 1.84 | 2.2 | 2.68 | 4.05 | 2.54 | 3.43 | 3.17 |
| COc1ccc(-c2nn3ncccc3c2-c2ccnc(Nc3ccc4c(c3)OCCO4)n2)cc1 | 3.96 | -0.29 | 0.67 | 0.69 | 2.58 | 1.22 | 7.32 | 3.21 | 6.6 | 2.69 |
| COC(=O)c1sc(-n2cnc3cc(OC)c(OC)cc32)cc1OCc1ccccc1C(F)(F)F | 2.66 | 0.97 | 2.66 | 1.11 | 0.41 | 0.96 | 1.08 | 3.64 | 5.12 | 4.89 |
